Assay outcomes from PubChem.
Vaccinia Venus: vaccinia inhibition (Venus reporter); Vaccinia virus Venus reporter expression, fluorescence; Potency, µM (series often up to 36.5 µM), usual class: inhibitors; actives 0.46% (n = 330,000); AID 720580; calls by dose curve; tested in A549 cells; further: nearly all actives have a fitted effect of over 30% in size
HCMV antiviral: inhibitors of human cytomegalovirus | HFF cells, HCMV-luciferase reporter, 72 h; hits give low values | activity change, negative = inhibition, % at 57.5 µM | actives 4.5% (n = 410,000) | AID 1259415; in the data active means activity change below about -60%; inconclusive means no clear call, values can overlap the other calls; inactive means above about -39%
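Human foreskin fibroblasts infected with luciferase-reporter HCMV at MOI 1 PFU/cell, compounds at two doses. Luciferase measured 72 h post infection; normalized to buffer-only basal and Salinomycin (10uM) controls.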
LASV entry inh: Lassa virus entry inhibition; Lassa virus pseudotype entry inhibition, cell reporter; Potency, µM (highest dose often 37.9 µM), usual class: inhibitors; actives 1.2% (n = 300,000); calls by dose curve; tested in HEK293 cells; further: nearly all actives have a fitted effect of over 50% in size
Marburg entry inh: blocks Marburg virus binding to or entry into cells; AID 540276; actives 1.8% (n = 300,000); Marburg virus pseudotyped entry inhibition, cell reporter; Potency, µM (series often up to 37.8 µM), actives largely listed as inhibitors; calls by dose curve; tested in HEK293 cells
HCV inhibitor: blocks hepatitis C virus; Huh7.5.1 HCVcc-Cre infection, luciferase reporter, 44 h; Potency, µM (highest dose often 41.8 µM), actives largely listed as inhibitors; actives 3.4% (n = 340,000); active means well fitted inhibition curve with a large enough effect; inconclusive means small, poorly fitted or top-dose-only effect, or another doubt; inactive means no such curve, though single readings can be large or run the other way
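A cell-based infection assay in which seeded cells (1,000 per well) receive test compound after 4 h, are inoculated with HCVcc-Cre at approximately 0.5 moi, and are incubated 44 h before luminescence detection.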
VACV mCherry inh: inhibitors of vaccinia virus infection (mCherry reporter signal); Vaccinia virus mCherry reporter infection, fluorescence; actives 0.63% (n = 310,000); Potency, µM (series often up to 36.5 µM), hits mostly inhibitors; AID 720579; calls by dose curve; tested in A549 cells; further: nearly all actives have a fitted effect of over 35% in size
A number is an active result; - = inactive; ? = inconclusive; . = no result shown; [ ] = dose if it differs, or a comment. In the library only some 7.8% were active in any assay of this set; here they are far more common.

SMILES	Vaccinia Venus	HCMV antiviral	LASV entry inh	Marburg entry inh	HCV inhibitor	VACV mCherry inh
COc1ccc(C2NC(=O)N(C)C3=C2C(=O)N(c2ccc(Br)cc2)C3)cc1 (configuration not stated)	-	-	-	.	.	-
COc1c(C)cccc1C(=O)Nc1ccc(N2CCN(C(=O)c3ccccc3C)CC2)cc1	-	-	?	?	7.9µM	-
CCN(C(=O)C1CCN(S(=O)(=O)c2cc(Br)cc3c2N(C(C)=O)CC3)CC1)c1cccc(C)c1	-	-	-	?	.	-
CCCNC(=O)C1(C)CCN1C(=O)c1ccccc1CCc1ccccc1 (configuration not stated)	-	-61	.	.	.	-
COc1ccc(-n2cc(C(=O)NCc3ccc(Cl)cc3)c3ccccc3c2=O)cc1	-	-	-	.	.	-
COc1cccc(C2=NC(C)(CC(=O)NCc3ccccc3F)ON2C)c1 (configuration not stated)	.	-	.	.	.	.
O=S(=O)(c1ccc(SCCOc2cccc(Br)c2)nc1)N1CCCC1	-	-	-	-	10µM	-
O=C(Nc1cccc(S(=O)(=O)Nc2ccc(Cl)cc2)c1)c1ccc(Cl)nc1	.	-94.6	?	?	1.58µM	.
COc1cc(C(O)c2nc(C(=O)NCCN3CCOCC3)cs2)cc(OC)c1OC (configuration not stated)	.	-	.	.	.	.
CC(C)C(NS(C)(=O)=O)c1nnc2n1CCN(Cc1cccc3ncccc13)CC2 (configuration not stated)	-	.	.	.	.	-
NC(Cc1ccc(C(F)(F)F)cc1)c1csc(Nc2ccccn2)n1 (configuration not stated)	?	-	.	.	.	11µM
Cc1cc(C)cc(-n2ncc3c2CCCC3NC(=O)c2ccccc2)c1 (configuration not stated)	-	-	.	.	.	-
CCC(=O)c1cn(CC(=O)Nc2ccccc2)c2ccccc12	-	-	?	?	-	-
Cc1ccc(NS(=O)(=O)c2cc(C(=O)NCCSC3CCCCC3)ccc2C)cc1	.	-	?	?	?	.
COc1ccc(C(=O)Nc2cccc([N+](=O)[O-])c2)cc1Br	?	-	?	?	?	-
Cc1ncc(CO)c(/C=N/NC(=O)c2ccc(Br)cc2)c1O	.	.	?	-	-	.
Cc1ccnc(NC(=O)CS(=O)(=O)Cc2ccccc2)c1	-	-99.3	-	-	-	-
CCCCCCOc1ccc(CN2CCN(C)CC2)cc1	.	-	?	?	1.8µM	.
Cc1ccc(COC(=O)c2ccc(-c3nnn(Cc4ccc(C)cc4)n3)cc2)cc1	-	-	-	-	.	-
CN(C)c1cc(N/N=C/c2ccc(Cl)cc2)nc(N(C)C)n1	.	?	12µM	?	7.1µM	.
CCCOc1ccc(-c2cnc(N)s2)cc1	5µM	-	?	?	?	4.5µM
COC(=O)N[C@H](C(C(=O)OC)=C(C)NCc1ccccc1)c1cccc(F)c1	.	.	.	-	.	.
COc1ccccc1Nc1nc(-c2sc(N)nc2C)cs1	.	-	.	.	-	.
O=C(/C=C/c1ccccc1)Nc1nc(-c2ccncc2)cs1	-	-63	?	?	7.9µM	-
CCCCC(=O)NC(c1ccc(C(C)C)cc1)c1ccc2cccnc2c1O (configuration not stated)	.	-103	.	.	2.8µM	.
SMILES	Vaccinia Venus	HCMV antiviral	LASV entry inh	Marburg entry inh	HCV inhibitor	VACV mCherry inh
COc1ccc(-c2cnnc(N/N=C/c3ccc(O)cc3)n2)cc1	-	-71	2µM	?	-	-
COc1cc(-c2nc(-c3ccccn3)no2)cc(OC)c1OC	-	-	-	-	4µM	-
Cc1ccc2c(CNCc3cccs3)c(C(=O)O)n(Cc3ccc(F)cc3)c2c1	-	-102	?	.	.	-
CCc1nnc(N/N=C/c2c(C)[nH]c3ccccc23)n1N	?	-90.2	.	-	-	?
CC1CCC(NC(=O)c2nn(C)c3c2CS(=O)(=O)c2ccccc2-3)CC1 (configuration not stated)	.	-	.	.	-	.
CCOC(=O)c1c(NC(=O)/C=C/c2ccc(Cl)cc2)sc2c1CCC(C)C2 (configuration not stated)	-	-	-	.	.	-
CCOc1ccc(C(=O)Nc2ccc(S(=O)(=O)N(Cc3ccccc3)c3ccccc3)cc2)cc1	-[7.34 µM]	-61.4	-	?	.	-[7.34 µM]
COc1cc(CC(=O)OCC(=O)Nc2sccc2C(N)=O)cc(OC)c1OC	-	-	?	11µM	10µM	-
COC(=O)c1sccc1S(=O)(=O)N(CC(=O)Nc1cccc(C)c1C)c1ccc(C)c(C)c1	-	-	-	.	.	-
Nc1cc(-c2ccccc2)nn1S(=O)(=O)c1ccc(F)cc1	?	?	.	.	10µM	10µM
COc1ccccc1NC(=O)c1cc(-c2ccc(C)o2)nc2ccccc12	-	-71.5	-	?	-	-
COC(=O)c1ccc(NC(=O)C2CCN(C(=O)c3ccc(F)cc3)CC2)cc1	-	-	-	-	.	-
O=C(NCCCc1ccccc1)c1c(O)nc2sccn2c1=O	-	-64	-	-	-	-
Cc1cccc(CNC(=O)CCCN2C(=O)COc3ccc(C)cc32)c1	-	-	-	-	.	-
CCCCN(CC)CCNC(=S)Nc1ccc2nc(N3CCN(C)CC3)cc(C)c2c1	?	-	?	3.5µM	0.89µM	13µM
OCCN(CCO)CC(O)CN1c2ccccc2Sc2ccccc21 (configuration not stated)	.	.	.	-	-	.
CCN(CC)CCOC(c1ccccc1)c1ccc(C)cc1 (configuration not stated)	-	-	?	8.9µM	?	-
CC(=O)Nc1ccc(NC(=S)NC(=O)C2CC2)cc1	-	-	-	-	-	-
COc1ccc(S(=O)(=O)Nc2ccc3c(c2)n(C)c(=O)n3C)cc1OC	-	-	?	-	3.2µM	-
Cc1ccc(NC(=O)c2cc(C)n(-c3ccccc3)c2C)cc1	-	-93.0	2.82µM	2.24µM	?	-
C=C(CCN1C=C(C(=O)OCC)C(c2ccccc2)NC1=O)c1ccccc1 (configuration not stated)	.	.	.	-	.	.
Cc1sc2ncn(CC(=O)N3CCN(c4ccccc4)CC3)c(=O)c2c1S(=O)(=O)N1CCN(c2ncccn2)CC1	-	-	-	-	.	-
O=C(NCc1ccc(Cl)cc1)c1ccc(-c2ccccc2C(F)(F)F)o1	-	-	5.17µM	-	-[8.37 µM]	-
O=C(Nc1ccccn1)NC1CCS(=O)(=O)C1 (configuration not stated)	.	-103	?	-	-	.
